Reference: PubChem BioAssay AID1159580 (chemical genetic matrix, 2015)
Out of some 5,500 compounds screened, about 2,000 (36%) were called active. Another 18% or so got no clear call; they are omitted. Cut-off read from the data, not from the text of the source: active = normalized growth mostly below about 0.91 (no sharp cut-off); inconclusive = no clear call, values can overlap the other calls; inactive = mostly above about 0.92. Some of the results follow.

Assay: chemical genetic growth profiling, strain panel (AID 1159580);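 note: tested at 20 µM; growth read once vehicle control cultures reached saturation at 30 °C; 1 = growth at the plate median or of vehicle wells; lower values mean less growth of the strain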
Details: S. cerevisiae deletion strains, growth OD
[1] = locus YAR019C, strain CDC15, active compounds read low
[2] = locus YBL105C, strain PKC1, active compounds read low
[3] = locus YBR135W, strain CKS1, active compounds read low
[4] = locus YBR136W, strain MEC1, active compounds read low
[5] = locus YBR160W, strain CDC28, active compounds read low
[6] = locus YDL017W, strain CDC7, active compounds read low
[7] = locus YDL028C, strain MPS1, active compounds read low
[8] = locus YDL101C, strain DUN1, active compounds read low
[9] = locus YDL108W, strain KIN28, active compounds read low
[10] = locus YDL132W, strain cdc53, active compounds read low
[11] = locus YDL214C, strain PRR2, active compounds read low
[12] = locus YDR052C, strain DBF4, active compounds read low
[13] = locus YDR054C, strain cdc34, active compounds read low
[14] = locus YDR226W, strain ADK1, active compounds read low
[15] = locus YDR477W, strain SNF1, active compounds read low
[16] = locus YER123W, strain YCK3, active compounds read low
[17] = locus YER133W, strain GLC7, active compounds read low
[18] = locus YFL009W, strain cdc4, active compounds read low
[19] = locus YFL029C, strain CAK1, active compounds read low
[20] = locus YFR003C, strain YPI1, active compounds read low
[21] = locus YFR019W, strain FAB1, active compounds read low
[22] = locus YFR028C, strain CDC14, active compounds read low
[23] = locus YGR040W, strain KSS1, active compounds read low
[24] = locus YGR052W, strain FMP48, active compounds read low
[25] = locus YGR092W, strain DBF2, active compounds read low
[26] = locus YHR030C, strain SLT2, active compounds read low
[27] = locus YHR079C, strain IRE1, active compounds read low
[28] = locus YHR082C, strain KSP1, active compounds read low
[29] = locus YHR205W, strain SCH9, active compounds read low
[30] = locus YIL147C, strain SLN1, active compounds read low
[31] = locus YJL095W, strain BCK1, active compounds read low
[32] = locus YJL128C, strain PBS2, active compounds read low
[33] = locus YJL157C, strain FAR1, active compounds read low
[34] = locus YJR016C, strain ILV3, active compounds read low
[35] = locus YJR066W, strain TOR1 (second series), active compounds read low
[36] = locus YJR066W, strain TOR1, active compounds read low
[37] = locus YKL048C, strain ELM1, active compounds read low
[38] = locus YKL067W, strain YNK1, active compounds read low
[39] = locus YKL101W, strain HSL1, active compounds read low
[40] = locus YKL193C, strain SDS22, active compounds read low
[41] = locus YKL203C, strain TOR2, active compounds read low
[42] = locus YLR113W, strain HOG1, active compounds read low
[43] = locus YLR133W, strain CKI1, active compounds read low
[44] = locus YLR403W, strain SFP1, active compounds read low
[45] = locus YML070W, strain DAK1, active compounds read low
[46] = locus YMR001C, strain CDC5, active compounds read low
[47] = locus YMR205C, strain PFK2 (second series), active compounds read low
[48] = locus YMR277W, strain FCP1, active compounds read low
[49] = locus YNL006W, strain LST8, active compounds read low
[50] = locus YNL020C, strain ARK1, active compounds read low
[51] = locus YNL161W, strain CBK1, active compounds read low
[52] = locus YNL183C, strain NPR1, active compounds read low
[53] = locus YNL207W, strain RIO2, active compounds read low
[54] = locus YNL222W, strain SSU72, active compounds read low
[55] = locus YNL307C, strain MCK1 (second series), active compounds read low
[56] = locus YOL078W, strain AVO1, active compounds read low
[57] = locus YOL136C, strain PFK27, active compounds read low
[58] = locus YOR061W, strain CKA2, active compounds read low
[59] = locus YOR119C, strain RIO1, active compounds read low
[60] = locus YOR231W, strain MKK1, active compounds read low
[61] = locus YOR329C, strain SCD5, active compounds read low
[62] = locus YPL031C, strain PHO85, active compounds read low
[63] = locus YPL153C, strain RAD53, active compounds read low
[64] = locus YPL204W, strain HRR25, active compounds read low
[65] = locus YPL209C, strain IPL1, active compounds read low
[66] = locus YPL256C, strain CLN2, active compounds read low
[67] = locus YPR025C, strain CCL1, active compounds read low
[68] = locus YPR106W, strain ISR1, active compounds read low
[69] = locus YPR111W, strain DBF20, active compounds read low
[70] = strain NNK1, active compounds read low
[71] = strain TSCII, active compounds read low

Measured: normalized growth

Cc1nc(-c2ccccn2)[nH]c(=O)c1Cc1c(Cl)cccc1Cl
inactive: [1] 0.967 | [2] 0.962 | [3] 0.956 | [4] 0.954 | [5] 0.963 | [6] 0.961 | [7] 0.95 | [8] 0.965 | [9] 0.954 | [10] 0.941 | [11] 0.861 | [12] 0.96 | [13] 0.928 | [14] 0.959 | [15] 0.871 | [16] 0.726 | [17] 0.872 | [18] 0.965 | [19] 0.957 | [20] 0.959 | [21] 0.906 | [22] 0.972 | [23] 0.859 | [24] 0.871 | [25] 0.762 | [26] 0.985 | [27] 0.842 | [28] 0.893 | [29] 0.939 | [30] 0.946 | [31] 0.892 | [32] 0.928 | [33] 0.823 | [34] 0.952 | [35] 0.769 | [36] 0.864 | [37] 0.941 | [38] 0.881 | [39] 0.853 | [40] 0.951 | [41] 0.899 | [43] 0.889 | [44] 0.858 | [45] 0.84 | [46] 0.956 | [47] 0.876 | [48] 0.952 | [49] 0.952 | [50] 0.845 | [51] 0.958 | [52] 0.9 | [53] 0.951 | [54] 0.956 | [55] 0.843 | [56] 0.964 | [57] 0.866 | [58] 0.827 | [59] 0.887 | [60] 0.86 | [61] 0.958 | [62] 0.869 | [63] 0.805 | [64] 0.84 | [65] 0.956 | [66] 0.94 | [67] 0.964 | [68] 0.985 | [69] 0.973 | [70] 0.96 | [71] 0.949
active: [42] 0.837

C=CCc1c(CCC)nc(-c2ccccn2)[nH]c1=O
active: [42] 0.733 | [66] 0.823
inactive: [1] 0.931 | [2] 0.945 | [3] 0.95 | [4] 0.933 | [5] 0.947 | [6] 0.931 | [7] 0.931 | [8] 0.945 | [9] 0.937 | [10] 0.936 | [11] 0.893 | [12] 0.955 | [13] 0.916 | [14] 0.94 | [15] 0.891 | [16] 0.772 | [17] 0.912 | [18] 0.928 | [19] 0.92 | [20] 0.952 | [21] 0.939 | [22] 0.945 | [23] 0.893 | [24] 0.904 | [25] 0.752 | [26] 0.875 | [27] 0.701 | [28] 0.883 | [29] 0.983 | [30] 0.931 | [31] 0.784 | [32] 0.96 | [33] 0.867 | [34] 0.94 | [35] 0.767 | [36] 0.748 | [37] 0.966 | [38] 0.902 | [39] 0.896 | [40] 0.936 | [41] 0.926 | [43] 0.886 | [44] 0.892 | [45] 0.884 | [46] 0.937 | [47] 0.901 | [48] 0.944 | [49] 0.943 | [50] 0.877 | [51] 0.945 | [52] 0.825 | [53] 0.924 | [54] 0.945 | [55] 0.84 | [56] 0.933 | [57] 0.883 | [58] 0.877 | [59] 0.905 | [60] 0.73 | [61] 0.941 | [62] 0.891 | [63] 0.864 | [64] 0.856 | [65] 0.94 | [67] 0.945 | [68] 0.944 | [69] 0.954 | [70] 0.945 | [71] 0.929
